Experimental data published in PubChem BioAssay.
Where a SMILES comes first, the peptide text is derived from it. The star is where a group is joined. Boc = CC(C)(C)OC(=O)*

Key:
[1] = system: Botulinum neurotoxin type F light chain protease (Clostridium botulinum); assay: Botulinum neurotoxin type F light chain protease inhibition, multiplex microsphere flow cytometry, validation set (AID 588459); details: multiplex microsphere protease substrate cleavage assay, at 10 µM, active compounds read high
[2] = target: Botulinum neurotoxin type A (Clostridium botulinum) (UniProt P0DPI0); assay: BoNT/A light chain protease inhibitors, biochemical, multiplex microsphere flow cytometry, validation set (AID 588460); details: at 10 µM, active compounds read high
Botulinum neurotoxin type A (Clostridium botulinum), sequence (P0DPI0 whole entry, looked up): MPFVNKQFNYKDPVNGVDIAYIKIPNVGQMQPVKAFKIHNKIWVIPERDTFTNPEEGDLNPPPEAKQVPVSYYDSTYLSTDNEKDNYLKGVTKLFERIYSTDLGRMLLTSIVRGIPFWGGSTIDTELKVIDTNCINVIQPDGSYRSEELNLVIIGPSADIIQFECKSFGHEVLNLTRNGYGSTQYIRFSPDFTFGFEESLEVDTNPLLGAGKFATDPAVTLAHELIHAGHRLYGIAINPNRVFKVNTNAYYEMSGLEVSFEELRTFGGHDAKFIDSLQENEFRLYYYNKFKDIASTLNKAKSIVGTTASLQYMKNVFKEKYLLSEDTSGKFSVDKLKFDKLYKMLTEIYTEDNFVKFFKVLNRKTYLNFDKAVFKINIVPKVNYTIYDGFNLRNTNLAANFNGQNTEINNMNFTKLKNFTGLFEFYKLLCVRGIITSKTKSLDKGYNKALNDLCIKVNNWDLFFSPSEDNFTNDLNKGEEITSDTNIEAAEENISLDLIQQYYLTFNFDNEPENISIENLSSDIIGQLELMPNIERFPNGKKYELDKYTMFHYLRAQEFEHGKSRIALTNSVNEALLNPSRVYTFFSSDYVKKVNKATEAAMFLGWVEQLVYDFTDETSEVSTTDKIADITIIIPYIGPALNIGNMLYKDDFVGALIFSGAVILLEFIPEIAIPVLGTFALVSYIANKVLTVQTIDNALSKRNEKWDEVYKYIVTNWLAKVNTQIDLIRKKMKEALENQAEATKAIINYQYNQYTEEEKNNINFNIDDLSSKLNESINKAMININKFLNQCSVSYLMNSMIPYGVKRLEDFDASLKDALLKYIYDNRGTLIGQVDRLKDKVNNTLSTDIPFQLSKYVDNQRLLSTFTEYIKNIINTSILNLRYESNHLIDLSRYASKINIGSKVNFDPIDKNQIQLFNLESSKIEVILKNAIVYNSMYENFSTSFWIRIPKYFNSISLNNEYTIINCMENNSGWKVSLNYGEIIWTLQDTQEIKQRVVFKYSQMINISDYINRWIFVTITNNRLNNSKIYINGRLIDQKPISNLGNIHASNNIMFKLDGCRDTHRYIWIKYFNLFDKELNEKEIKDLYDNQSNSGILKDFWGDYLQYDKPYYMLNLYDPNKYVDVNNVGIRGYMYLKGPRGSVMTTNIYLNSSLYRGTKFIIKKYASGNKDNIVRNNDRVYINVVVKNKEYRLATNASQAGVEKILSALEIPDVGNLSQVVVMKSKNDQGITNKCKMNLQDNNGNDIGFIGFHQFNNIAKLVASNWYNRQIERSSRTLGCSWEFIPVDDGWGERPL

[3] = target: Lethal factor (Bacillus anthracis) (UniProt P15917); assay: Lethal factor protease inhibitors, Bacillus anthracis, multiplex microsphere cleavage assay, validation set (AID 588461); details: flow cytometry, at 10 µM, active compounds read high
Lethal factor (Bacillus anthracis), sequence (P15917 whole entry, looked up): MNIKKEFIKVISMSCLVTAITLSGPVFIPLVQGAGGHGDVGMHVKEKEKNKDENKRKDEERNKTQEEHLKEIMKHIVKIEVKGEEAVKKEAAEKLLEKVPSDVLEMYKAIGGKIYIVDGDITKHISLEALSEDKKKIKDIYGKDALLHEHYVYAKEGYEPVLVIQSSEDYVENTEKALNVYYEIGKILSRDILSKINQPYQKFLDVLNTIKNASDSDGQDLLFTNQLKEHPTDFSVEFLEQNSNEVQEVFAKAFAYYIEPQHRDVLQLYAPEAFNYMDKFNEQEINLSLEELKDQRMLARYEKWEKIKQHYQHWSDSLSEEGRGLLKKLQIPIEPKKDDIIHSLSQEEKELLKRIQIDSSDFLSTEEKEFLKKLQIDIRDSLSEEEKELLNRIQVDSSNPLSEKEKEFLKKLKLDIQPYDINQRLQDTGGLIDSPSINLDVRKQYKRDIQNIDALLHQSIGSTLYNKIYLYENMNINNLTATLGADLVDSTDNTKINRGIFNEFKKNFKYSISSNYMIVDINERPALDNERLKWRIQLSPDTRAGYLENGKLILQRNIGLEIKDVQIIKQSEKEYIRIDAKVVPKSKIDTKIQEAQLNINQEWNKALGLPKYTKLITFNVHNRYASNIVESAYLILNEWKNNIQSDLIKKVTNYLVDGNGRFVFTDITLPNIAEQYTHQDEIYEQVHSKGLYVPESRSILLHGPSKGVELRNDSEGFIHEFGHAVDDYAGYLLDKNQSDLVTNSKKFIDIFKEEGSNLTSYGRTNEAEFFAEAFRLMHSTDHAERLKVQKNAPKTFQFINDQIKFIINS

Measured: inhibition

CC12CN3CC(C)(CN(C1)C3c1ccc(Br)cc1O)C2 (stereo not given)
inactive: [1] -1.8% | [2] -1.2% | [3] -7.5%

Cc1ccccc1C(=O)NCC(=O)O
inactive: [1] 1.1% | [2] 2.7% | [3] 2.8%

Cc1cc(C)c(NC(=O)NC(=O)C(Cl)(Cl)Cl)c(C)c1
inactive: [1] 2.9% | [2] 0.1% | [3] -3.8%

CCOc1ccc2nc(NC(=O)NC3CCCCC3)sc2c1
inactive: [1] 0% | [2] -1.5% | [3] -3.9%

COc1ccc2cc(-c3nc4ccccc4n3C)c(=O)oc2c1
inactive: [1] 2% | [2] 1.8% | [3] 1%

CC[C@H]1OC(=O)[C@H](C)[C@@H](O[C@H]2C[C@@](C)(OC)[C@@H](O)[C@H](C)O2)[C@H](C)[C@@H](O[C@@H]2O[C@H](C)C[C@H](N(C)C)[C@H]2O)[C@](C)(O)C[C@@H](C)[C@@H]2N[C@@H](COCCOC)O[C@H]([C@H]2C)[C@]1(C)O
inactive: [1] 3.3% | [2] 0.7% | [3] -1.4%

CCOC(=O)C(=O)Nc1ccc(Oc2ccccc2)cc1
inactive: [1] 1.4% | [2] 0% | [3] 1.3%

COCCCN1C(=O)C(=O)/C(=C(/O)c2ccc3c(c2)CC(C)O3)C1c1cccnc1 (stereo not given)
inactive: [1] -3% | [2] -2.1% | [3] 3.5%

CC(C)COc1ccc(Cc2cnc(N)nc2N)cc1
inactive: [1] 5% | [2] 2% | [3] 1.9%

COc1ccccc1-c1ccc(/C=C2/C=C(CC(C)C)OC2=O)o1
inactive: [1] 4.8% | [2] 1.7% | [3] 7.1%

O=C1C(Cc2ccccc2)NC(=S)N1c1ccccc1 (stereo not given)
inactive: [1] 3.8% | [2] 0.9% | [3] -7.8%

C(=C\c1ccc2ccccc2n1)/c1ccccc1
inactive: [1] 1.3% | [2] 0.8% | [3] -3.3%

c1coc(-c2nnc3n2C2(CCCC2)Cc2ccccc2-3)c1
inactive: [1] 2.5% | [2] -1.4% | [3] -5.9%

CC(C)Cc1nc(NCCN2CCOCC2)c(C#N)c2c1COC(C)(C)C2
inactive: [1] -1.6% | [2] -0.8% | [3] -3%

CC(C)C1Cc2[nH]c(=O)c(C(=O)O)cc2CO1 (stereo not given)
inactive: [1] 2.3% | [2] -0.9% | [3] -1.4%

C[C@]12CCC(=O)C[C@@H]1CC[C@@H]1[C@@H]2CC[C@]2(C)C=CC[C@@H]12
inactive: [1] 3.9% | [2] 0.7% | [3] -1.3%

CC(O)Cn1cnc2c1c(=O)n(C)c(=O)n2C (stereo not given)
inactive: [1] -1.4% | [2] -0.5% | [3] -3.2%

CCCCC(=O)O[C@H]1CC[C@H]2[C@@H]3CCc4cc(O)ccc4[C@H]3CC[C@]12C
inactive: [1] 0.5% | [2] 0.1% | [3] -1.7%

COC(=O)c1ccc(CC(=O)c2ccc(O)cc2O)o1
inactive: [1] -3.4% | [2] -0.8% | [3] -5.4%

O=C(CS(=O)(=O)c1ccccc1)c1ccc2c(c1)OCCO2
inactive: [1] 3.2% | [2] 0.7% | [3] 2.2%

O=c1[nH]c(Cc2ccccc2)nc2c1oc1ccccc12
inactive: [1] 4.2% | [2] 0.2% | [3] 8.7%

Cc1oc2cc(O)cc(O)c2c(=O)c1-c1ccc2c(c1)OCCCO2
inactive: [1] 1.4% | [2] -0.4% | [3] -5.8%

CC12CCCCN1CCCc1c2[nH]c2ccccc12 (stereo not given)
inactive: [1] -1.1% | [2] -0.2% | [3] -11.1%

Cc1cc(O)c2/c(=N\N)c(-c3csc(C)n3)coc2c1
inactive: [1] -0.4% | [2] -1% | [3] 2.2%

Cc1cc(=O)c2c(O)c(O)ccc2o1
inactive: [1] 1.8% | [2] 2.5% | [3] -0.2%

C[C@]12CC[C@@H]3c4ccc(OS(=O)(=O)O)cc4CC[C@H]3[C@@H]1CCC2=O
inactive: [1] -0.1% | [2] -0.2% | [3] -0.2%

Clc1cc(-c2ccc(/C=N/n3cnnc3)o2)ccc1Br
inactive: [1] -3.6% | [2] -0.3% | [3] 0.9%

O=C(O)C1CSC(c2ccco2)N1 (stereo not given)
inactive: [1] -2.3% | [2] -2.5% | [3] -0.8%

CC12CCC(C(=O)Nc3ccccc3Br)(C/C1=N\O)C2(C)C (stereo not given)
inactive: [1] -3.6% | [2] -0.7% | [3] -6.5%

CCOC(=O)[C@H](CCc1ccccc1)N[C@@H](C)C(=O)N1CCC[C@H]1C(=O)O
inactive: [1] 3.5% | [2] 0.2% | [3] 3.9%

CC(C)CN1CCN(Cc2ccc(C#CC(C)(C)O)cc2)CC1CCO (stereo not given)
inactive: [1] 3.7% | [2] -1.1% | [3] -2.1%

OC(CCN1CCCCC1)(c1ccccc1)C1CCCCC1 (stereo not given)
inactive: [1] 3.1% | [2] 1% | [3] 1%

COC1=CC(=O)CC(C)C12Oc1c(Cl)c(OC)cc(OC)c1C2=O (stereo not given)
inactive: [1] -0.7% | [2] -0.1% | [3] -1.8%

C[C@H](CCC(=O)O)[C@H]1CC[C@H]2[C@@H]3C(=O)C[C@@H]4CC(=O)CC[C@]4(C)[C@H]3CC(=O)[C@]12C
inactive: [1] -1.4% | [2] -0.5% | [3] -0.9%

CC(=O)[C@H]1CC[C@H]2[C@@H]3CCC4=CC(=O)CC[C@]4(C)[C@H]3[C@H](O)C[C@]12C
inactive: [1] -0.3% | [2] -1.3% | [3] -5.3%

CCc1ccc2oc(=O)cc(CN3CCC(C)CC3)c2c1
inactive: [1] 5.5% | [2] 0.8% | [3] 1.4%

CN1CCCN=C1COC(=O)C(O)(c1ccccc1)C1CCCCC1 (stereo not given)
inactive: [1] -1.4% | [2] -0.9% | [3] -4.7%

Cc1ccc2c(c1)C(C)(C)[C@]1(C)NC(=O)CCN21
inactive: [1] -1.8% | [2] -0.2% | [3] 0%

Cc1c(Cc2ccccc2)c(=O)oc2c(CN(C)C)c(O)c(Cl)cc12
inactive: [1] 0% | [2] -0.6% | [3] -7.6%

Cc1ccc(SCC(=O)Nc2nccs2)cc1
inactive: [1] -4.8% | [2] -0.5% | [3] -5.6%

CCC(C(=O)Nc1ccc2c(c1)OCCO2)c1ccccc1 (stereo not given)
inactive: [1] 0.7% | [2] -0.2% | [3] -1.8%

c1ccc2c3c(c(CN4CCCCC4)cc2c1)COC3
inactive: [1] 5.7% | [2] -1% | [3] 0.6%

O=C(O)c1cc(-c2ccc3c(c2)OCO3)nc2ccc(Br)cc12
inactive: [1] -1% | [2] 3% | [3] -2.6%

CCOCCn1c(C(C)O)nc2ccccc21 (stereo not given)
inactive: [1] 4% | [2] 0.3% | [3] 3.1%

Cn1c(=O)oc2cc(S(=O)(=O)N3CCc4ccccc4C3)ccc21
inactive: [1] -0.9% | [2] -3% | [3] -3.5%

CNc1nc(N(C)C)nc(N(C)C)n1
inactive: [1] 1.3% | [2] 0.7% | [3] -1.7%

CC(C)CC(NC(=O)C1CCCN1C(=O)OC(C)(C)C)C(=O)NCC(N)=O (stereo not drawn) (Boc-Pro-Leu-Gly-NH2; configuration not given here)
inactive: [1] 3.5% | [2] 0.3% | [3] 4.3%

CCCOc1ccc(-c2cc(C(=O)NCC3CCCO3)c3ccccc3n2)cc1 (stereo not given)
inactive: [1] -0.2% | [2] -0.7% | [3] -5.1%

CC(C)=CCC/C(C)=C/CC/C(C)=C/CC/C(C)=C/CC1=C(C)C(=O)c2ccccc2C1=O
inactive: [1] -4.8% | [2] -0.7% | [3] -3%

COC(=O)c1cc(-c2ccc(C)o2)nc2ccccc12
inactive: [1] 1.8% | [2] 2% | [3] 2.2%

CC1(C)CC(c2csc(N)n2)CCO1 (stereo not given)
inactive: [1] -0.4% | [2] -1% | [3] -8.4%

O=C(Nc1ncc2c(n1)CC(c1ccco1)CC2=O)c1ccco1 (stereo not given)
inactive: [1] -2.6% | [2] -3.2% | [3] -10.4%

COc1ccc(CNC(=O)c2cc3c(=O)n4ccccc4nc3n(Cc3cccnc3)c2=N)cc1
inactive: [1] -1.2% | [2] 0.4% | [3] -1.9%

CCC(=O)Nc1ccc(C(=O)N2CCN(C(=O)c3ccco3)CC2)cc1
inactive: [1] -2.6% | [2] -1.9% | [3] -2.7%

COc1ccc(C(=O)Nc2ccccc2C(=O)NCCCn2ccnc2)cc1
inactive: [1] -3.6% | [2] -1.8% | [3] -3.7%
